Values joined by “and” are separate entries in the source; they are usually repeats but may differ in a detail not shown here. Equal entries are not always repeated. Results filed as inconclusive are left out. Some compounds were tested as several samples or in several runs, with calls that do not always agree. Active and inactive are the calls of the source. Calls follow the shape of the dose curve; as a rule, active = well fitted curve in the direction sought with a large enough effect; inconclusive = small, poorly fitted or top-dose-only effect, or another doubt; inactive = no such curve, though single readings can be large; an effect the other way counts as inactive or inconclusive.
Experiments:
[1] = target: Metallo-beta-lactamase type 2 (Klebsiella pneumoniae) (UniProt C7C422); assay: qHTS to identify inhibitors of the New Delhi Metallo-beta-lactamase (NDM): assay validation screen against the NCATS LOPAC Collection (AID 1794843); also: series mostly up to about 38 µM
Outline: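 Absorbance at 485 nm from nitrocefin turnover (50 uM solution added), read at plateau, gives the read-out. Compounds in DMSO were incubated first with 2 nM final NDM-1 in pH 7.0 HEPES buffer containing 1 uM ZnSO4 and 0.01% Tween20.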

[2] = target: Glutathione peroxidase 1 (Homo sapiens) (UniProt P07203); assay: Primary qHTS Assay for Inhibitors of Recombinant Selenoprotein Glutathione Peroxidase 1 (GPX1) (AID 1845191); also: nearly all actives have a fitted effect of over 65% in size
Outline: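 Recombinant GPX1 (10 nM final) was preincubated with compound for 30 min at room temperature, then reacted with 1 mM GSH, 0.5 mM CHP, 0.5 mM NADPH and 100 nM glutathione reductase; NADPH fluorescence (340/450 nm) was read at 0 and 15 min.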

[3] = target: Phospholipid hydroperoxide glutathione peroxidase GPX4 (Homo sapiens) (UniProt P36969); assay: Primary qHTS Assay for Inhibitors of Recombinant Selenoprotein Glutathione Peroxidase 4 (GPX4) (AID 1845192); also: nearly all actives have a fitted effect of over 65% in size; also: potency is read from the fitted curve at half-maximal effect
Outline: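 GR-coupled readout: 100 nM GR, 1 mM GSH, 0.5 mM NADPH; NADPH fluorescence (ex 340/em 450 nm) read at t=0 and after 15 min RT. GPX4 200 nM, preincubated 30 min with compound; substrate 0.5 mM CHP.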

[4] = Quantitative High-Throughput drug screen in 47 multiple myeloma cell lines against the NCATS MIPE library collection: Delta47_JCRB cell viability assay (AID 1918925; also: nearly all actives have a fitted effect of over 45% in size; also: potency is read from the fitted curve at half-maximal effect)
Outline: (§1)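 CellTiter-Glo luminescence (ATP) after 48 h compound exposure, 37C/5% CO2; 500 cells/well; MIPE 4.0 approved/investigational drugs pinned in; DMSO = 100%, media only = 0% viability.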

[5] = Quantitative High-Throughput drug screen in 47 multiple myeloma cell lines against the NCATS MIPE library collection: EJM_DSMZ cell viability assay (AID 1918926; also: nearly all actives have a fitted effect of over 30% in size; also: potency is read from the fitted curve at half-maximal effect)
Outline: as §1

[6] = Quantitative High-Throughput drug screen in 47 multiple myeloma cell lines against the NCATS MIPE library collection: AMO1_DSMZ cell viability assay (AID 1918927; also: nearly all actives have a fitted effect of over 30% in size; also: potency is read from the fitted curve at half-maximal effect)
Outline: as §1

[7] = Quantitative High-Throughput drug screen in 47 multiple myeloma cell lines against the NCATS MIPE library collection: ARP1_JJKsccF8 cell viability assay (AID 1918928; also: nearly all actives have a fitted effect of over 40% in size; also: potency is read from the fitted curve at half-maximal effect)
Outline: (§2)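 ATP readout (CellTiter-Glo), 48 h drug incubation, 37 °C/5% CO2, 500 cells per well; normalisation to DMSO (100%) and media-only (0%) controls.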

[8] = Quantitative High-Throughput drug screen in 47 multiple myeloma cell lines against the NCATS MIPE library collection: ARD_JJKsccE7 cell viability assay (AID 1918929; also: potency is read from the fitted curve at half-maximal effect)
Outline: as §1

[9] = Quantitative High-Throughput drug screen in 47 multiple myeloma cell lines against the NCATS MIPE library collection: Karpas620_DSMZ cell viability assay (AID 1918959); also: nearly all actives have a fitted effect of over 30% in size; also: potency is read from the fitted curve at half-maximal effect
Outline: as §1

[10] = Quantitative High-Throughput drug screen in 47 multiple myeloma cell lines against the NCATS MIPE library collection: KMM1_JCRB cell viability assay (AID 1918960); also: nearly all actives have a fitted effect of over 30% in size; also: potency is read from the fitted curve at half-maximal effect
Outline: as §2

[11] = Quantitative High-Throughput drug screen in 47 multiple myeloma cell lines against the NCATS MIPE library collection: JIM3_ECACC cell viability assay (AID 1918963; also: nearly all actives have a fitted effect of over 35% in size; also: potency is read from the fitted curve at half-maximal effect)
Outline: as §1

[12] = Quantitative High-Throughput drug screen in 47 multiple myeloma cell lines against the NCATS MIPE library collection: JIM1_ECACC cell viability assay (AID 1918964; also: potency is read from the fitted curve at half-maximal effect)
Outline: as §1

[13] = Quantitative High-Throughput drug screen in 47 multiple myeloma cell lines against the NCATS MIPE library collection: INA6_PLB cell viability assay (AID 1918965; also: nearly all actives have a fitted effect of over 55% in size; also: potency is read from the fitted curve at half-maximal effect)
Outline: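 Myeloma cells (500 per well) were exposed to MIPE 4.0 compounds by pin transfer and incubated 48 hours at 37C, 5% CO2. Viability was read as ATP by CellTiter-Glo luminescence, normalised to DMSO (100%) and media-only (0%) wells.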

[14] = Quantitative High-Throughput drug screen in 47 multiple myeloma cell lines against the NCATS MIPE library collection: H1112_PLB cell viability assay (AID 1918967; also: nearly all actives have a fitted effect of over 30% in size; also: potency is read from the fitted curve at half-maximal effect)
Outline: as §1

[15] = Quantitative High-Throughput drug screen in 47 multiple myeloma cell lines against the NCATS MIPE library collection: KHM11_PLB cell viability assay (AID 1918962); also: nearly all actives have a fitted effect of over 35% in size; also: potency is read from the fitted curve at half-maximal effect
Outline: as §1

[16] = Quantitative High-Throughput drug screen in 47 multiple myeloma cell lines against the NCATS MIPE library collection: FR4_PLB cell viability assay (AID 1918924; also: nearly all actives have a fitted effect of over 35% in size; also: potency is read from the fitted curve at half-maximal effect)
Outline: as §1

[17] = target: Luciferin 4-monooxygenase (Photinus pyralis) (UniProt P08659); assay: Primary firefly luciferase (FLuc) qHTS assay for identification of artifact compounds. (AID 1845220); details: outcome: dose series up to 54.1 µM; also: series mostly up to about 54 µM; nearly all actives have a fitted effect of over 60% in size
Outline: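 In this counter-screen for luciferase artifacts, test compounds met substrate (10 uM each luciferin and ATP) before 10 nM enzyme started the reaction. Light output was measured 5 min later.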

[18] = system: Nanoluciferase (engineered Oplophorus gracilirostris luciferase); assay: Primary Nanoluciferase (NLuc) qHTS assay for identification of artifact compounds. (AID 1845222);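 also: NLuc secreted into diluted conditioned medium of S16 cells; series mostly up to about 54 µM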
Outline: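 Using secreted nanoluciferase in S16 culture medium (0.22 um filtered, 1:55 dilution), compounds were preincubated 15 min at RT. Signal was generated with Nano-Glo reagent (1:100) over 5 min.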

[19] = Primary redox qHTS assay for identification of artifact compounds. (AID 1845223)
Outline: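 Amplex Red (25 uM) and HRP (250 mU/mL) in HBSS, with compounds for 15 min, then 250 uM DTT for 30 min, room temperature, dark. Fluorescence 525/598 nm read; normalized to DMSO and 10 uM DA3003; Hill fit.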

Measured: Potency

Chain of Phospholipid hydroperoxide glutathione peroxidase GPX4 (Homo sapiens) (P36969 whole entry, looked up): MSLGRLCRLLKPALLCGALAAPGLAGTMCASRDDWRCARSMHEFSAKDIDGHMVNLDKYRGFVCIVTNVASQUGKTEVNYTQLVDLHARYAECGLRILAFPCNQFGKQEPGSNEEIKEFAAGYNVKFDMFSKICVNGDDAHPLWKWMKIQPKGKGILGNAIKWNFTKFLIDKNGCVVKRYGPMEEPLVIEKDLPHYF
Chain of Glutathione peroxidase 1 (Homo sapiens) (P07203 whole entry, looked up): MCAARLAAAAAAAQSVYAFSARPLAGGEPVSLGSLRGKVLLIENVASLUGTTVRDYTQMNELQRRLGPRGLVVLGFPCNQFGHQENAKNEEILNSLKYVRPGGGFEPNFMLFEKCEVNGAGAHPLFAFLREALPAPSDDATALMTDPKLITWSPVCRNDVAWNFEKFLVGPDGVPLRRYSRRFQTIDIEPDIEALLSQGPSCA
Chain of Metallo-beta-lactamase type 2 (Klebsiella pneumoniae) (C7C422 whole entry, looked up): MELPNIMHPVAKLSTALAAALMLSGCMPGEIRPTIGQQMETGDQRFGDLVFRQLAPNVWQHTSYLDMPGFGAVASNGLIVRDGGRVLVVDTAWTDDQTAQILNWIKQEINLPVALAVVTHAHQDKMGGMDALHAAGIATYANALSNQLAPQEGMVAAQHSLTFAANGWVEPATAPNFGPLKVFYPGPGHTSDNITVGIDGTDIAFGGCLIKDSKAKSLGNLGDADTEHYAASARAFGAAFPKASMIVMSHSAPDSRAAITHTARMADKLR

CN1CCN(CCCN2c3ccccc3Sc3ccc(Cl)cc32)CC1
active: [4] 18.7 µM | [5] 23.5 µM | [6] 16.6 µM | [7] 20.9 µM | [8] 16.6 µM | [9] 4.18 µM | [10] 16.6 µM | [11] 23.5 µM | [12] 3.32 µM | [13] 14.8 µM | [14] 20.9 µM
inactive: [1] | [2] | [3]

Cc1ccc(C(=O)Nc2ccc(S(=O)(=O)O)c3cc(S(=O)(=O)O)cc(S(=O)(=O)O)c23)cc1NC(=O)c1cccc(NC(=O)Nc2cccc(C(=O)Nc3cc(C(=O)Nc4ccc(S(=O)(=O)O)c5cc(S(=O)(=O)O)cc(S(=O)(=O)O)c45)ccc3C)c2)c1
inactive: [1] | [2] | [4] | [5] | [7] | [9] | [15] | [12]
inactive and 7 µM (active): [3]
active: [13] 4.69 µM

O=c1c(-c2ccc(O)cc2)coc2cc(O)cc(O)c12
inactive: [1] | [2] | [3] | [4] | [5] | [9] | [15] | [11] | [14]
active: [6] 16.6 µM | [8] 14.8 µM

NCCc1cnc[nH]1
active: [5] 14.8 µM | [9] 0.0148 µM
not listed: [4] | [11] | [12] | [15] | [17] | [18] | [19]
inactive: all other assays above

CC(CCc1ccc(O)cc1)NCCc1ccc(O)c(O)c1 (configuration not stated)
inactive: [1] | [2] | [3]
active: [5] 20.9 µM | [6] 18.7 µM | [7] 20.9 µM | [8] 16.6 µM | [9] 13.2 µM | [10] 29.6 µM | [13] 18.7 µM

CCOC(=O)Nc1ccc(NCc2ccc(F)cc2)nc1N
inactive: [1] | [2] | [3] | [16] | [4] | [5] | [7] | [11] | [14]
active: [6] 18.7 µM | [9] 20.9 µM | [13] 14.8 µM

CN1C2CCC1CC(OC(=O)C(CO)c1ccccc1)C2 (configuration not stated)
not listed: [11] | [16] | [17] | [18] | [19]
inactive: all other assays above

O=C1Cc2cc(CCN3CCN(c4nsc5ccccc45)CC3)c(Cl)cc2N1
15.8 µM (active) and inactive: [3]
inactive: [1] | [2] | [17] | [18] | [19] | [12]
active: [4] 23.5 µM | [9] 8.33 µM | [13] 18.7 µM | [14] 23.5 µM

O=C1c2c(O)ccc(O)c2C(=O)c2c(NCCNCCO)ccc(NCCNCCO)c21
inactive: [1] | [2] | [3]
active: [4] 0.132 µM | [5] 0.833 µM | [6] 0.935 µM | [7] 0.469 µM | [9] 5.26 µM | [10] 4.18 µM | [15] 0.833 µM | [11] 1.87 µM | [12] 1.66 µM | [13] 0.0526 µM | [14] 0.332 µM

Nc1ccn([C@H]2CC[C@@H](CO)O2)c(=O)n1
active: [11] 26.4 µM
not listed: [5] | [12] | [13] | [15] | [17] | [18] | [19]
inactive: all other assays above

CC(=O)OCC(CCn1cnc2cnc(N)nc21)COC(C)=O
not listed: [10] | [17] | [18] | [19]
inactive: all other assays above

CCN1CCCC1CNC(=O)c1cc(S(=O)(=O)CC)c(N)cc1OC (configuration not stated)
active: [6] 0.0743 µM
not listed: [8] | [11] | [15] | [16] | [17] | [18] | [19]
inactive: all other assays above

CC[N+](CC)(CC)CCOc1cccc(OCC[N+](CC)(CC)CC)c1OCC[N+](CC)(CC)CC
inactive: [1] | [2] | [3] | [4] | [5] | [6] | [9] | [10] | [12] | [14]

NC(=O)NO
active: [4] 2.35 µM | [5] 0.526 µM | [6] 4.69 µM | [7] 2.96 µM | [9] 3.72 µM | [10] 0.235 µM | [15] 2.96 µM | [12] 1.66 µM | [13] 0.166 µM | [14] 2.96 µM
inactive: [1] | [2] | [3]

O=c1c(O)c(-c2ccc(O)c(O)c2)oc2cc(O)cc(O)c12
inactive: [1] | [2] | [3]
active: [4] 11.8 µM | [5] 20.9 µM | [13] 11.8 µM | [14] 20.9 µM

Nc1nc2c(ncn2COC(CO)CO)c(=O)[nH]1
inactive: [1] | [2] | [3]
active: [4] 18.7 µM | [5] 14.8 µM | [6] 13.2 µM | [8] 4.18 µM | [10] 6.62 µM | [15] 20.9 µM | [12] 20.9 µM | [13] 1.32 µM | [14] 26.4 µM

OCCN1CCN(CCCN2c3ccccc3Sc3ccc(C(F)(F)F)cc32)CC1
inactive: [1] | [2] | [3]
active: [16] 23.5 µM | [4] 18.7 µM | [6] 18.7 µM | [7] 18.7 µM | [9] 18.7 µM | [10] 20.9 µM | [11] 26.4 µM | [12] 16.6 µM | [13] 16.6 µM | [14] 23.5 µM

From PubChem BioAssay (NCATS)
